# HT1080NT lethal: kills 2HG-producing HT-1080-NT fibrosarcoma cells | HT-1080-NT fibrosarcoma viability, CellTiter-Glo ATP luminescence, 48 h | Potency, µM (series often up to 46.1 µM), without a hit: at the top dose activity, negative = less viability, actives largely listed as cytotoxic | actives 1.6% (n = 360,000);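 note: NT is the 2HG producing partner of a matched IDH1 knockdown line; potency is the fitted concentration of half-maximal effect; 0% = DMSO-treated cells and -100% = media-only wells without cells; nearly all actives have a fitted effect of over 55% in size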
#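 Read-out is CellTiter-Glo luminescence after 10 minutes at room temperature, following 48 hours' compound treatment of HT-1080-NT cells (750 cells/well, RPMI, 5% FBS, 37 degrees C).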
# HT1080 IDH1KD tx: toxicity to HT-1080 IDH1 knockdown cells (counter line); HT-1080 IDH1 knockdown viability, ATP luminescence, 48 h; Potency, µM (top dose mostly 46.1 µM), without a hit: at the highest dose activity, negative = toxicity, usual class: cytotoxic; actives 2% (n = 360,000); AID 686971;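 note: potency is the fitted concentration of half-maximal effect; 0% = DMSO wells and -100% = cell-free medium wells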
#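 Assay cells: HT-1080 with IDH1 knockdown, 750 per well, RPMI/5% FBS. Exposure: 48 h at 37 °C following 2 h pre-incubation. Read: CellTiter-Glo luminescence; fitted concentration-response, curve class assigned.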
# TGFb SMAD3 inh: blocks TGF-b signaling; HepG2 CAGA-GFP TGF-b/SMAD3 reporter, GFP fluorescence, 18 h; TGF-beta stimulated, 500 pg/mL final; Potency, µM (highest dose often 46.1 µM), inactives show top-dose activity, negative = inhibition, most hits filed as inhibitors; actives 1.2% (n = 410,000); note: potency is the fitted concentration of half-maximal effect; % is set by controls: 0 for no effect and ±100 for the full control effect; nearly all actives have a fitted effect of over 65% in size
#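 First, reporter cells (HEPG2 CAGA-GFP) rested 2 h at 37 degrees C. Next, compounds were pinned in and TGF-beta added to 500 pg/mL final. After 18 h, GFP was imaged per cell and summed per well.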
# IL1B secr inh: inhibitors of inflammasome signaling (IL-1 beta secretion) | THP-1 LPS/ATP IL-1B secretion, AlphaLISA, 16 h; stronger effect = lower value | activity change, % at 57.5 µM | actives 4.7% (n = 360,000) | AID 743279; in the data active = activity change below about -50%; inconclusive = mostly about -30% to -49%; note: % is set by controls: 0 for no effect and ±100 for the full control effect
#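 Secreted IL-1B measured by AlphaLISA bead assay after 16 h compound exposure of THP-1 cells; compounds (final up to 57.5 uM) added 1 h before LPS (250 ng/mL) and ATP (1.25 mM) stimulation; lower signal means less secretion.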
# HepG2 viability: kills HepG2 cells in TGF-b inhibitor counter-screen | AID 588856 | HepG2 CAGA-GFP viability, ATP luminescence, 18 h | Potency, µM (top dose mostly 46.1 µM), without a hit: top-dose activity change, negative = cytotoxicity, most hits filed as cytotoxic | actives 0.76% (n = 410,000); note: potency is the fitted concentration of half-maximal effect
#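 HepG2 CAGA-GFP cells (1000/well, DMEM with 1% FBS) received compound, then TGF-beta at 500 pg/mL final, and were incubated 18 hours at 37 degrees C. Viability was read by CellTiter-Glo luminescence. Media-only wells were set as complete cell-killing and DMSO as no toxicity.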
# Giardia kill: kills Giardia lamblia; actives 0.15% (n = 340,000); activity change, % at 7.66 µM, hits read low; Giardia lamblia trophozoite viability; in the data active = activity change below about -80%; inconclusive = between about -30% and that limit;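 note: parasites exposed to compound for two days anaerobically before the ATP read; % is set by controls: 0 for no effect and ±100 for the full control effect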
#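 Compounds were tested on trophozoites seeded at 100 cells/well and held 48 hrs at 37 deg C anaerobically. An ATP-based luminescent kit measured the remaining live cells.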
# Starred values were filed as active, the others as inactive; ? = inconclusive; . = not tested or not shown. Rows were chosen to be rich in hits. Some 6.5% of all compounds tested hit in one or more screens of this group. Unless noted, calls come from the whole dose curve; as a rule, active = well fitted curve in the direction sought with a large enough effect; inconclusive = small, poorly fitted or top-dose-only effect, or another doubt; inactive = no such curve, though single readings can be large; an effect the other way counts as inactive or inconclusive.
SMILES,HT1080NT lethal,HT1080 IDH1KD tx,TGFb SMAD3 inh,IL1B secr inh,HepG2 viability,Giardia kill
O=C1C(O)=CC(=C(c2ccccc2)c2ccccc2)c2ccccc21,-7%,?,?,-92*,-13%,9
O=C1CSC(c2cccc(F)c2)N1c1ccccc1 (stereo not drawn),10%,0%,-13%,1,-14%,7
CCN1CCCC1CN(Cc1cc2cc(C)cc(C)c2[nH]c1=O)C(=O)Nc1ccccc1OC (stereo not drawn),-24%,?,?,?,-33%,-3
COc1ccc([N+](=O)[O-])cc1NS(=O)(=O)c1ccc(C(=O)N2CCCC2)cc1,1%,-7%,-14%,25,-57%,-16
O=C(Cn1ccc([N+](=O)[O-])n1)Nc1nc2ccccc2s1,-6%,-12%,-6%,-9,-10%,-4
O=C(CN1CC(=O)Nc2ccccc21)NCCc1ccc(Cl)cc1Cl,12%,22%,2%,-102*,-11%,-8
N#CC1=C(N)Oc2c(ccc3ccccc23)C1c1ccsc1 (stereo not drawn),13µM*,5.8µM*,?,13,-25%,-6
COc1ccc(-c2csc(NC(=S)NC(=O)/C=C/c3ccco3)n2)cc1OC,12µM*,18µM*,10%,-13,-27%,-23
COc1ccc(-n2c(-c3ccc(Br)cc3)c[n+]3c2CCCCC3)cc1,-26%,?,-24%,-78*,-7%,-5
Cn1ncc2c(N3CCN(c4ccccc4F)CC3)ncnc21,6%,-5%,-13%,-3,-20%,-11
CC1(C)Cc2nc3sc4c(=O)n(CC(=O)NCc5ccccc5)cnc4c3cc2CO1,8.9µM*,3.5µM*,15%,53,4%,15
CCOc1ccc(CCN2C(=O)C(=O)N([C@@H](Cc3ccc(O)cc3)CN3CCC[C@H]3CN3C(=O)C(=O)NC[C@@H]3Cc3ccccc3)C[C@@H]2Cc2ccc(O)cc2)cc1,-11%,-20%,.,-52*,.,.
O=C(NCC1CCCO1)c1cc2cc(Cl)ccc2[nH]1 (stereo not drawn),-7%,-6%,-23%,-73*,-3%,10
Oc1ccccc1Nc1nc(NCc2ccco2)c2ccccc2n1,-13%,-6%,?,-63*,-74%,10
COC(=O)c1ccc(C23CC4(C2)[C@H](CN(Cc2ccc(-c5ccccc5)cc2)[C@@H]4c2ccccc2)C3c2ccc(C(F)(F)F)cc2)cc1 (stereo partly drawn),12%,8%,-24%,0,1%,-17
CCOc1ccc(CONS(=O)(=O)c2ccc(NC(C)=O)cc2)cc1Cl,-7%,-17%,?,-9,-25%,12
CC1CCN(C2=NC(=O)/C(=C/c3ccccc3F)S2)CC1,-4%,-21%,-14%,-99*,-29%,-8
O=c1[nH]c(SCC2CCCCO2)nc2ccccc12 (stereo not drawn),-30%,-29%,2%,-3,0%,-17
CCOc1cc(C(=O)OCC(=O)N(C)c2ccccc2)cc(OCC)c1OCC,9%,2%,7%,-2,-14%,0
CCNS(=O)(=O)c1ccc(CCC(=O)N2CCN(c3cccc(Cl)c3)CC2)cc1,3%,-17%,0%,-51*,-2%,-16
CNC(=O)c1cc(Nc2nnc(C)c3ccccc23)ccc1OC,16%,1%,3%,81,-1%,-19
CCOc1c(Br)cc(CNc2ccc3c(c2)OCCO3)cc1OC,2.9µM*,1.2µM*,?,2,-11%,22
COc1ccc(Nc2c3c(nc4ccccc24)CCC3)cc1Cl,.,.,?,.,-48%,.
COc1cc(/C=C2\SC(=S)N(CCC(=O)Nc3cccc(O)c3)C2=O)cc(OC)c1OC,?,?,13µM*,-98*,-36%,18
CC(=O)c1cccc(NC(=O)N2CCN(S(C)(=O)=O)CC2)c1,7%,12%,47%,36,56%,19
